# Where a chain is given by its changes, count along the chain named.
# Assays:
# Test in all cases: PBM; 200 nM protein, PBS
# Settings in all cases: dsDNA, one strand shown
# HESX1 = HESX1 (Homo sapiens, UniProt Q9UBX0 95-180)
# HOXA2 [1] = molecular target: HOXA2 (Homo sapiens, UniProt O43364 129-215, R185T)
# ALX3 [2] = molecular target: ALX3 (Homo sapiens, UniProt O95076 139-225, N203Q)
# ALX3 [3] = molecular target: ALX3 (Homo sapiens, UniProt O95076 139-225)
# ALX3 [4] = molecular target: ALX3 (Homo sapiens, UniProt O95076 139-225, N203S)
# HOXA2 [5] = molecular target: HOXA2 (Homo sapiens, UniProt O43364 129-215)
# NKX2-6 = molecular target: T1, NKX2-6 (Homo sapiens, UniProt A6NCS4 118-204, R150C)
# T1 sequence: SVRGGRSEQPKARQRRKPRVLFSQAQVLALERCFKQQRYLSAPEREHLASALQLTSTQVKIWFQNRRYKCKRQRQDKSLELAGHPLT
# MSX2 [6] = molecular target: MSX2 (Homo sapiens, UniProt P35548 130-214, R199I)
# HOXA2 [7] = molecular target: HOXA2 (Homo sapiens, UniProt O43364 129-215, R185K)
# MSX2 [8] = molecular target: MSX2 (Homo sapiens, UniProt P35548 130-214)
# MSX2 [9] = molecular target: MSX2 (Homo sapiens, UniProt P35548 130-214, F161Y)
# HOXA2 [10] = molecular target: HOXA2 (Homo sapiens, UniProt O43364 129-215, Y150S)
# ALX3 [11] = molecular target: ALX3 (Homo sapiens, UniProt O95076 139-225, L168Q)
# ALX3 [12] = molecular target: ALX3 (Homo sapiens, UniProt O95076 139-225, L168V)
# HOXD13 [13] = molecular target: HOXD13 (Homo sapiens, UniProt P35453 263-343, T313R)
# HOXD13 [14] = molecular target: HOXD13 (Homo sapiens, UniProt P35453 263-343)
# HOXD13 [15] = molecular target: HOXD13 (Homo sapiens, UniProt P35453 263-343, T313A)
# SIX6 [16] = molecular target: T2, SIX6 (Homo sapiens, UniProt O95475 114-200, T165G)
# T2 sequence: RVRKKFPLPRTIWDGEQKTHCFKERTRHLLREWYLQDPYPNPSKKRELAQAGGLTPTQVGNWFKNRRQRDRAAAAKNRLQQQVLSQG
# SIX6 [17] = molecular target: T3, SIX6 (Homo sapiens, UniProt O95475 114-200, T165A)
# T3 sequence: T2 sequence with G52A
# PITX2 = PITX2 (Homo sapiens, UniProt Q99697 72-157)
# HOXA2 (Homo sapiens, UniProt O43364 129-215, Y150S), sequence (O43364 129-215 Y150S): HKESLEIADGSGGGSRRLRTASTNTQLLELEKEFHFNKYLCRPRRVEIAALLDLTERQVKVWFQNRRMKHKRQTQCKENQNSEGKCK
# HOXA2 (Homo sapiens, UniProt O43364 129-215, R185K), sequence (O43364 129-215 R185K): as the sequence (O43364 129-215 Y150S) above, with S22Y, R57K counted along it
# HOXA2 (Homo sapiens, UniProt O43364 129-215, R185T), sequence (O43364 129-215 R185T): as the sequence (O43364 129-215 Y150S) above, with S22Y, R57T counted along it
# HOXA2 (Homo sapiens, UniProt O43364 129-215), sequence (O43364 129-215): as the sequence (O43364 129-215 Y150S) above, with S22Y counted along it
# HESX1, sequence (Q9UBX0 95-180): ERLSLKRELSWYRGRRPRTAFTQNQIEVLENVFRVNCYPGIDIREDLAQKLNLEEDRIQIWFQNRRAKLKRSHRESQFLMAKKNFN
# MSX2 (Homo sapiens, UniProt P35548 130-214, R199I), sequence (P35548 130-214 R199I): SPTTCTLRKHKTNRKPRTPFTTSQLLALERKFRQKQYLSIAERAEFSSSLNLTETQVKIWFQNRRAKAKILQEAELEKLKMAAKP
# ALX3 (Homo sapiens, UniProt O95076 139-225), sequence (O95076 139-225): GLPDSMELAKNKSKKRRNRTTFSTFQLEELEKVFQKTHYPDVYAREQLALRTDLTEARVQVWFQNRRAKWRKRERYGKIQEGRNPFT
# ALX3 (Homo sapiens, UniProt O95076 139-225, N203S), sequence (O95076 139-225 N203S): as the sequence (O95076 139-225) above, with N65S counted along it
# ALX3 (Homo sapiens, UniProt O95076 139-225, N203Q), sequence (O95076 139-225 N203Q): as the sequence (O95076 139-225) above, with N65Q counted along it
# HOXD13 (Homo sapiens, UniProt P35453 263-343, T313R), sequence (P35453 263-343 T313R): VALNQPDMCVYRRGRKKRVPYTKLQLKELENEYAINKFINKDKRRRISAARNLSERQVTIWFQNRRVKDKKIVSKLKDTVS
# ALX3 (Homo sapiens, UniProt O95076 139-225, L168V), sequence (O95076 139-225 L168V): as the sequence (O95076 139-225) above, with L30V counted along it
# MSX2 (Homo sapiens, UniProt P35548 130-214, F161Y), sequence (P35548 130-214 F161Y): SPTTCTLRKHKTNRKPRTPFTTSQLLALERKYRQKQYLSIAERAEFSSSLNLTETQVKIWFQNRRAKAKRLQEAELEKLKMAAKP
# HOXD13 (Homo sapiens, UniProt P35453 263-343), sequence (P35453 263-343): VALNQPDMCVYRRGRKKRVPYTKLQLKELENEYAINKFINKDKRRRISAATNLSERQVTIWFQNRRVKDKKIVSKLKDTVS
# MSX2 (Homo sapiens, UniProt P35548 130-214), sequence (P35548 130-214): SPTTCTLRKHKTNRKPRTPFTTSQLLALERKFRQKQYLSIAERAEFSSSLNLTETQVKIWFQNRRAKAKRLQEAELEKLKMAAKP
# HOXD13 (Homo sapiens, UniProt P35453 263-343, T313A), sequence (P35453 263-343 T313A): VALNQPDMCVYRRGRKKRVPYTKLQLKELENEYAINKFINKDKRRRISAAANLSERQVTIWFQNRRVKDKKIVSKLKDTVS
# ALX3 (Homo sapiens, UniProt O95076 139-225, L168Q), sequence (O95076 139-225 L168Q): as the sequence (O95076 139-225) above, with L30Q counted along it
sequence,measurement,setting,value
TAACTTGA,binding signal,HESX1,"7.21 upbm affinity estimate (log intensity, higher = more binding, comparable within an allelic series)"
CGTATTAC,binding signal,HOXA2 [1],"9.06 upbm affinity estimate (log intensity, higher = more binding, comparable within an allelic series)"
same,binding signal,ALX3 [2],"8.19 upbm affinity estimate (log intensity, higher = more binding, comparable within an allelic series)"
same,binding signal,ALX3 [3],"9.9 upbm affinity estimate (log intensity, higher = more binding, comparable within an allelic series)"
same,binding signal,ALX3 [4],"8.23 upbm affinity estimate (log intensity, higher = more binding, comparable within an allelic series)"
same,binding signal,HOXA2 [5],"9.08 upbm affinity estimate (log intensity, higher = more binding, comparable within an allelic series)"
CTGGCTCC,binding signal,HOXA2 [1],"7.01 upbm affinity estimate (log intensity, higher = more binding, comparable within an allelic series)"
same,binding signal,NKX2-6,"9.34 upbm affinity estimate (log intensity, higher = more binding, comparable within an allelic series)"
same,binding signal,MSX2 [6],"9.47 upbm affinity estimate (log intensity, higher = more binding, comparable within an allelic series)"
same,binding signal,HOXA2 [7],"10.3 upbm affinity estimate (log intensity, higher = more binding, comparable within an allelic series)"
same,binding signal,MSX2 [8],"9.34 upbm affinity estimate (log intensity, higher = more binding, comparable within an allelic series)"
same,binding signal,MSX2 [9],"9.4 upbm affinity estimate (log intensity, higher = more binding, comparable within an allelic series)"
same,binding signal,HOXA2 [10],"10.5 upbm affinity estimate (log intensity, higher = more binding, comparable within an allelic series)"
same,binding signal,HOXA2 [5],"6.91 upbm affinity estimate (log intensity, higher = more binding, comparable within an allelic series)"
CCCCCCCA,binding signal,HOXA2 [1],"7.25 upbm affinity estimate (log intensity, higher = more binding, comparable within an allelic series)"
same,binding signal,ALX3 [2],"7.7 upbm affinity estimate (log intensity, higher = more binding, comparable within an allelic series)"
same,binding signal,HOXA2 [7],"9.99 upbm affinity estimate (log intensity, higher = more binding, comparable within an allelic series)"
same,binding signal,ALX3 [3],"7.68 upbm affinity estimate (log intensity, higher = more binding, comparable within an allelic series)"
same,binding signal,ALX3 [11],"7.68 upbm affinity estimate (log intensity, higher = more binding, comparable within an allelic series)"
same,binding signal,ALX3 [12],"7.64 upbm affinity estimate (log intensity, higher = more binding, comparable within an allelic series)"
same,binding signal,HOXA2 [10],"10.2 upbm affinity estimate (log intensity, higher = more binding, comparable within an allelic series)"
same,binding signal,ALX3 [4],"7.67 upbm affinity estimate (log intensity, higher = more binding, comparable within an allelic series)"
same,binding signal,HOXA2 [5],"7.37 upbm affinity estimate (log intensity, higher = more binding, comparable within an allelic series)"
AATTTATG,binding signal,HOXA2 [1],"10.1 upbm affinity estimate (log intensity, higher = more binding, comparable within an allelic series)"
same,binding signal,HOXD13 [13],"10.7 upbm affinity estimate (log intensity, higher = more binding, comparable within an allelic series)"
same,binding signal,HOXA2 [7],"11.9 upbm affinity estimate (log intensity, higher = more binding, comparable within an allelic series)"
same,binding signal,HOXD13 [14],"11.6 upbm affinity estimate (log intensity, higher = more binding, comparable within an allelic series)"
same,binding signal,HOXD13 [15],"11.5 upbm affinity estimate (log intensity, higher = more binding, comparable within an allelic series)"
same,binding signal,HOXA2 [10],"10.9 upbm affinity estimate (log intensity, higher = more binding, comparable within an allelic series)"
same,binding signal,HOXA2 [5],"10.1 upbm affinity estimate (log intensity, higher = more binding, comparable within an allelic series)"
CCGACACC,binding signal,SIX6 [16],"10.4 upbm affinity estimate (log intensity, higher = more binding, comparable within an allelic series)"
same,binding signal,SIX6 [17],"10.3 upbm affinity estimate (log intensity, higher = more binding, comparable within an allelic series)"
ATAACTGC,binding signal,HESX1,"7.57 upbm affinity estimate (log intensity, higher = more binding, comparable within an allelic series)"
ATTACACC,binding signal,SIX6 [16],"10.7 upbm affinity estimate (log intensity, higher = more binding, comparable within an allelic series)"
same,binding signal,SIX6 [17],"10.7 upbm affinity estimate (log intensity, higher = more binding, comparable within an allelic series)"
same,binding signal,PITX2,"9.68 upbm affinity estimate (log intensity, higher = more binding, comparable within an allelic series)"
GCTAATCA,binding signal,HOXA2 [1],"12.5 upbm affinity estimate (log intensity, higher = more binding, comparable within an allelic series)"
same,binding signal,MSX2 [6],"11 upbm affinity estimate (log intensity, higher = more binding, comparable within an allelic series)"
ACACCACC,binding signal,SIX6 [16],"10.3 upbm affinity estimate (log intensity, higher = more binding, comparable within an allelic series)"
GCATAAAC,binding signal,HESX1,"7.44 upbm affinity estimate (log intensity, higher = more binding, comparable within an allelic series)"

# Source: PMC11006913
